# From PubChem BioAssay
# An excerpt weighted towards active compounds, which were near 12% of everything screened.
# Pf growth 96h: inhibits malaria parasite growth, 96 h; AID 504834; Potency, µM (top dose mostly 28.7 µM), for inactives: at the top dose activity change, negative = inhibition, hits mostly inhibitors; 320,000 tested, 6.9% active; P. falciparum luciferase reporter growth, 96 h; further: on the % scale 0 is the no-effect control and ±100 the full control effect
#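 Two-generation exposure (96 h) targets delayed-death phenotype. Reporter parasites carrying integrated firefly luciferase, in red cells at 2% hematocrit and 0.05% parasitemia final, kept at 37 C, 5% CO2; luminescence loss indicates inhibition.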
# Pf growth 48h: inhibits P. falciparum growth in the first generation, 48 h | P. falciparum luciferase growth in erythrocytes, 48 h | Potency, µM (series often up to 28.7 µM), for the others: top-dose activity change, negative = inhibition, most hits filed as inhibitors | 310,000 tested, 5.9% active; further: on the % scale 0 is the no-effect control and ±100 the full control effect
#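 Parasite viability was followed by luminescence of a genomically integrated firefly luciferase. Cultures held 0.1% parasitemia at 2% hematocrit (final), incubated under 5% CO2 at 37 C.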
# Sm TGR block: S. mansoni TGR enzyme inhibition; Potency, µM (highest dose often 114 µM), for inactives: top-dose activity change, negative = inhibition, hits mostly inhibitors; purified TGR, DTNB reduction, TNB absorbance 405 nm; 360,000 tested, 3% active; further: on the % scale 0 is the no-effect control and ±100 the full control effect; nearly all actives have a fitted effect of over 60% in size
#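 TGR 20 nM + NADPH 100 uM (dispensed conc.), cpd preinc 15 min RT; start with NADPH (500 uM addition) then DTNB (15 mM addition). Kinetic TNB absorbance, 405 nm filter. Four-parameter Hill fit across titration.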
# SARS PLpro yeast: blocks SARS-CoV papain-like protease in a yeast assay; Potency, µM (top dose mostly 32.9 µM), for inactives: top-dose activity, positive = growth rescue, hits mostly activators; S. cerevisiae expressing SARS-CoV PLpro, growth rescue; 330,000 tested, 0.19% active; calls by dose curve; further: 0% is about no effect; nearly all actives have a fitted effect of over 55% in size
# Numbers without * were called inactive; u = inconclusive; x = no result given. Unless noted, the call rests on the fitted dose curve; in most records, active means well fitted curve in the direction sought with a large enough effect; inconclusive means small, poorly fitted or top-dose-only effect, or another doubt; inactive means no such curve, though single readings can be large; an effect the other way counts as inactive or inconclusive. Potency means the concentration at half of the fitted maximal effect.
SMILES,Pf growth 96h,Pf growth 48h,Sm TGR block,SARS PLpro yeast
O=C(NCCN1CCCCC1)c1ccc(Cn2c(SCc3ccc(F)cc3)nc3cccnc32)cc1,x,x,2.4%,x
O=C(Nc1ccc(F)cc1)C1CCN(S(=O)(=O)c2cccc3nonc23)CC1,-10.1%,-5.1%,2.1%,0.4%
CCS(=O)(=O)c1ncc(Cl)c(C(=O)NCc2ccccc2)n1,x,x,31.6µM*,x
O=C(CN1CCN(CC(=O)Nc2cccc(F)c2)CC1)NCC1(N2CCOCC2)CCCCC1,u,u,-4.1%,-6.0%
CN(C)c1ccc(C(C(=O)NC2CCCCC2)N(Cc2ccco2)C(=O)c2snc(C(N)=O)c2N)cc1 (stereo unspecified),-12.4%,u,-20.6%,-16.3%
CCCn1c(N)c(C(=O)CSc2nc3ncc(Cl)cc3[nH]2)c(=O)n(C)c1=O,u,u,8.1%,3.4%
CCN(CC(=O)Nc1ccc(NC(C)=O)cc1)CC(=O)Nc1ccc(F)c(Cl)c1,5.2%,7.0%,21.7%,-3.3%
CC(=O)NC(c1cc(F)c2cccnc2c1O)C(C)C (stereo unspecified),u,u,-15.2%,3.9%
CCOC(=O)N1CCc2c(sc(NCc3cc(OC)ccc3OC)c2C(=O)Nc2cc(OC)ccc2OC)C1,x,x,-35.7%,x
Cc1cccc(N=Cc2[nH]c3ccc(Br)c(Cl)c3c2O)c1,4.0%,14.7µM*,u,7.7%
CC1(C)Cc2c(C#N)c(N3CCCC3)nc(-c3ccco3)c2CO1,u,x,3.55µM*,0.2%
COc1ccc(-n2nc3c(c2NC(=O)c2cc4ccccc4o2)CS(=O)(=O)C3)cc1,-18.6%,2.5%,50.1µM*,13.3%
CC(=O)NC(c1ccc(C(C)C)cc1)c1ccc2cccnc2c1O (stereo unspecified),228.2%,7.38µM*,-0.3%,-20.5%
COC(=O)c1ccccc1NC(=O)Cn1c(=O)n(-c2cccc(OC)c2)c(=O)c2c(C)c(C(=O)N(C)C)sc21,x,x,17.6%,x
CCCCNc1c(-c2ccc(-c3ccc(C(C)=O)cc3)c(OC)c2)nc2cnccn12,u,9.28µM*,-11.9%,-0.3%
Cc1cc(C)n(CCc2nc(-c3ccco3)cs2)n1,-38.5%,x,39.8µM*,5.2%
Cc1nnsc1C(=O)Nc1ccc(S(=O)(=O)N2CCC(C)CC2)cc1,26.1%,-3.5%,-1.7%,1.0%
COc1ccc(-c2c(-c3cc(OC)cc(OC)c3)n(C)c3ccc(-c4cnc(N)nc4)cc23)cc1,x,x,x,0.1%
Cc1ccc(S(=O)(=O)NCCC(=O)N2CCC(C)CC2)cc1,-9.2%,1.3%,2.8%,7.2%
Cc1sc(NC(=S)NC(=O)c2ccco2)c(C#N)c1C,-39.3%,39.2%,3.98µM*,-2.4%
O=C(NC(=S)Nc1ccccc1)c1cc(-c2ccccc2)nc2ccccc12,10.4µM*,u,3.7%,-8.3%
Cc1ccc(C)c(Cn2c3ccccc3c3cnn(CC(=O)NCc4ccccn4)c(=O)c32)c1,11.7µM*,u,-6.0%,0.9%
C=CCn1c(SCC(=O)c2c(N)n(C)c(=O)n(C)c2=O)nnc1-c1ccoc1C,x,x,x,-4.9%
CCCc1cc(N2CCN(C(=O)c3ccco3)CC2)n2c(nc3ccccc32)c1C#N,x,11.7µM*,39.8µM*,-3.5%
COc1cc(C2c3c(oc4ccccc4c3=O)C(=O)N2c2ccc(C)cn2)ccc1O (stereo unspecified),14.7µM*,9.2%,-0.1%,15.0%
SMILES,Pf growth 96h,Pf growth 48h,Sm TGR block,SARS PLpro yeast
CCC(Sc1nnc2c(n1)[nH]c1ccccc12)C(=O)Nc1ccccc1OC (stereo unspecified),x,x,-1.9%,x
Cc1cc(C)c2cc(CN(CCO)C(c3nnnn3Cc3ccc(F)cc3)C(C)C)c(=O)[nH]c2c1 (stereo unspecified),11.7µM*,u,-8.2%,-0.5%
CC(CSC(=O)c1ccccc1)C(=O)N1C[C@@H](Sc2ccccc2)C[C@H]1C(=O)O (stereo partly specified),-0.1%,-1.6%,x,x
Cc1ccnc(NC(=O)COc2ccc3oc4c(c3c2)CCCC4)c1,11.7µM*,125.2%,0.0%,3.2%
CC(=O)Nc1ccc(S(=O)(=O)N2CCN(C(=O)c3ncoc3-c3ccccc3C)CC2)cc1,-27.7%,-16.7%,-5.8%,-1.9%
C=CCN1C(=O)c2ccc(C(=O)N(C)CC(=O)Nc3cccc(F)c3)cc2C1=O,13.0%,19.7%,4.7%,1.8%
CCOc1ccc(C2=C(C(C)=O)Sc3nnc(C)n3N2C(C)=O)cc1,x,x,18.1%,x
CCS(=O)(=O)N1CCC(C(=O)NCc2ccc(OC)cc2)CC1,5.86µM*,14.2%,1.9%,-1.0%
O=C(Nc1cc(F)ccc1F)N1CCN(c2ccnc3cc(Cl)ccc23)CC1,u,u,-1.0%,-1.9%
COc1ccc(C(=O)NC2CCN(S(=O)(=O)c3ccccc3F)CC2)cc1,-13.2%,10.4µM*,-3.5%,1.4%
COc1cccc(NC(=O)NC2(C(F)(F)F)Oc3ccccc3O2)c1,47.3%,u,39.8µM*,-3.6%
CCn1c(CN2CCN(c3cccc(Cl)c3)CC2)nc2c1c(=O)[nH]c(=O)n2C,x,x,2.4%,x
